Test results: PubChem BioAssay (NCATS)
Where “and” joins values, the source holds several entries; their conditions need not be identical. Equal values may be shown once. Inconclusive results are not listed. Entries that show only a call come without a potency. Unmarked numbers belong to inactive results. Calls of active or inactive are those of the source. The call rests on the fitted dose curve; in most records, active means well fitted inhibition curve with a large enough effect; inconclusive means small, poorly fitted or top-dose-only effect; inactive means no such curve, though single readings can be large or run the other way. Where a SMILES comes first, the peptide text is derived from it. Bridges are numbered along the chain shown (N, C = ends). [ ]: non-standard residue; d: D form. NMeY = CN[CH](Cc1ccc(O)cc1)C(=O)O

Test: Primary qHTS for inhibitors of nuclear receptor binding SET domain protein 2 (NSD2) in an RCH-ACV wild type WT cells (2C) (AID 1645877); further: nearly all actives have a fitted effect of over 70% in size
Details: RCH-ACV (leukaemia line) NSD2 WT (2C) viability, CellTiter-Glo, 72 h; series mostly up to 44.9 µM
Potency means the concentration at half of the fitted maximal effect.

| Compound | Potency | outcome | activity change, negative = cell killing |
| --- | --- | --- | --- |
| CCC(C)C1NC(=O)C2CCCN2C(=O)C(NC(C)=O)C(C)OC(=O)C(Cc2ccc(OC)cc2)N(C)C(=O)C2CCCN2C(=O)C(C(C)C)NC1=O (configuration not stated) (Ac-TPIVP[NMeY](Me); ester 1-C; configuration not given here) | inactive |  |  |
| COc1cccc2cc3c(c(O[C@@H]4O[C@H](CO[C@@H]5O[C@H](CO)[C@@H](O)[C@H](O)[C@H]5O)[C@@H](O)[C@H](O)[C@H]4O)c12)C(C)OC3=O (some centres not stated) | inactive |  |  |
| CC(C)(F)C[C@@H](N[C@@H](c1ccc(-c2ccc(S(C)(=O)=O)cc2)cc1)C(F)(F)F)C(=O)NC1(C#N)CC1 | inactive |  |  |
| C[C@@H]1CCC2C(C)(C)[C@H](O)CC[C@]2(C)[C@@]12Cc1c(O)cc3c(c1O2)CN([C@@H](CCC(=O)O)C(=O)O)C3=O (some centres not stated) | inactive |  |  |
| C=C[C@]1(C)C=C2CCC3C(C)(CCC[C@@]3(C)C(=O)O)C2CC1 (some centres not stated) | inactive |  |  |
| CC(=O)N[C@@H](CCCCN)C(=O)N(C)[C@@H](CC(C)C)C(=O)N[C@H](C(=O)N(C)[C@@H](Cc1ccccc1)C(=O)N[C@H](Cc1ccccc1)C(N)=O)C(C)C |  | inactive [at 4.96 µM] |  |
| CC(NC(=O)CCc1nc2ccccc2c(=O)[nH]1)c1ccccc1 (configuration not stated) | inactive |  |  |
| COC1=CC(=O)CC(C)C12Oc1cc(OC)cc(O)c1C2=O (configuration not stated) | inactive |  |  |
| CC(=O)OC12COC1CC(O)C1(C)C(=O)C(O)C3=C(C)C(OC(=O)C(O)C(NC(=O)OC(C)(C)C)c4ccccc4)CC(O)(C(OC(=O)c4ccccc4)C21)C3(C)C (configuration not stated) | inactive |  |  |
| O=C1OCC(c2ccccc2)=C1Cc1ccccc1 | inactive |  |  |
| CC(NC(=O)C(O)C(C)C)C(=O)NC1C(=O)N(C)CCc2ccccc21 (configuration not stated) | inactive |  |  |
| CC1(C)C=CN2C(=O)C3=CCCN3C(=O)[C@@H]2C[C@@]12Nc1ccccc1C2=O | inactive |  |  |
| OC[C@H]1O[C@@H](Oc2ccccc2)[C@H](O)[C@@H](O)[C@@H]1O | inactive |  |  |
| CC(Oc1ccc2[nH]nc(/C=C/c3cnn(CCO)c3)c2c1)c1c(Cl)cncc1Cl (configuration not stated) | 103 nM (active) |  |  |
| CS(=O)(=O)N1CCC(NC(=O)c2[nH]ncc2NC(=O)c2c(Cl)cccc2Cl)CC1 | 332 nM (active) |  |  |
| CCc1cnn2c(NCc3ccc[n+]([O-])c3)cc(N3CCCCC3CCO)nc12 (configuration not stated) | 9.2 nM (active) |  |  |
| CC1(C)CC[C@]2(C(=O)O[C@@H]3O[C@H](CO)[C@@H](O)[C@H](O)[C@H]3O)CC[C@]3(C)C(=CCC4[C@@]5(C)CC[C@H](O[C@@H]6O[C@H](C(=O)O)[C@@H](O)[C@H](O)[C@H]6O)[C@@](C)(CO)C5CC[C@]43C)C2C1 (some centres not stated) |  |  | 4.55% [at 9.23 µM] |
| CC(O)CO[C@@H]1O[C@H](CO)[C@@H](O)[C@H](O)[C@H]1O (some centres not stated) | inactive |  |  |
| C/C1=C\CC[C@H](C)CCO[C@@H]2O[C@H](CO[C@@H]3OC[C@](O)(COC1=O)[C@H]3O)[C@@H](O)[C@H](O)[C@H]2O | inactive |  |  |
| O=C(CCc1nnc2n(Cc3ccc(Cl)cc3)c(=O)c3ccccc3n12)NCCC1=CCCCC1 | inactive |  |  |
| CNC(=O)c1cccc(-c2ccc3c(N4CCOC[C@@H]4C)nc(N4CCOC[C@@H]4C)nc3n2)c1 | 230 nM (active) and 326 nM (active) and 296 nM (active) |  |  |
| CCC1=CC2CN(C1)Cc1c([nH]c3ccccc13)[C@@](C(=O)OC)(c1cc3c(cc1OC)N(C)[C@H]1[C@@](O)(C(=O)OC)[C@H](OC(C)=O)[C@]4(CC)C=CCN5CC[C@]31[C@@H]54)C2 (some centres not stated) | 31.7 nM (active) |  |  |
| CC(=O)OC1C(=O)C2(C)C(O)CC3OCC3(OC(C)=O)C2C(OC(=O)c2ccccc2)C2(O)CC(OC(=O)C(O)C(NC(=O)c3ccccc3)c3ccccc3)C(C)=C1C2(C)C (configuration not stated) | 6.5 nM (active) |  |  |
| COc1cc(O)cc(C)c1C(=O)OC1C(CO)OC(OC2C(O)C(O)C(O)C(O)C2O)C(O)C1O (configuration not stated) | inactive |  |  |
| CC(Nc1ncnc2nc[nH]c12)c1cc2cccc(Cl)c2c(=O)n1-c1ccccc1 (configuration not stated) | 468 nM (active) |  |  |
| CC(C)(O)C1CCC(C)(C2CCC3(C)C4CCC5C(C)(C(=O)OC6OC(CO)C(O)C(O)C6O)C(O)CC(O)C56CC46CCC23C)O1 (configuration not stated) | inactive |  |  |
| CC(C)C(N)C(=O)OCCOCn1cnc2c(=O)[nH]c(N)nc21 (configuration not stated) | inactive |  |  |
